This is an account of results in ChEMBL document CHEMBL3988442, “University of Dundee, Small-Polar-MMV Screening Library” (2021).

Holding throughout (set-up): scale not given: direction of the effect not stated beside the values
For experiment [1], the target named is Protein translocase subunit SecA (Escherichia coli (strain K12)) (UniProt P10408). The experiment in a line: Assay to Identify E. coli SecA ATPase Inhibitors. It is filed as functional. The settings on record: 30 µM.
In experiment [2] the target is T1, Ubiquitin-activating enzyme e1, putative (Leishmania donovani (strain BPK282A1)) (UniProt E9BSI1).
T1 sequence (whole entry): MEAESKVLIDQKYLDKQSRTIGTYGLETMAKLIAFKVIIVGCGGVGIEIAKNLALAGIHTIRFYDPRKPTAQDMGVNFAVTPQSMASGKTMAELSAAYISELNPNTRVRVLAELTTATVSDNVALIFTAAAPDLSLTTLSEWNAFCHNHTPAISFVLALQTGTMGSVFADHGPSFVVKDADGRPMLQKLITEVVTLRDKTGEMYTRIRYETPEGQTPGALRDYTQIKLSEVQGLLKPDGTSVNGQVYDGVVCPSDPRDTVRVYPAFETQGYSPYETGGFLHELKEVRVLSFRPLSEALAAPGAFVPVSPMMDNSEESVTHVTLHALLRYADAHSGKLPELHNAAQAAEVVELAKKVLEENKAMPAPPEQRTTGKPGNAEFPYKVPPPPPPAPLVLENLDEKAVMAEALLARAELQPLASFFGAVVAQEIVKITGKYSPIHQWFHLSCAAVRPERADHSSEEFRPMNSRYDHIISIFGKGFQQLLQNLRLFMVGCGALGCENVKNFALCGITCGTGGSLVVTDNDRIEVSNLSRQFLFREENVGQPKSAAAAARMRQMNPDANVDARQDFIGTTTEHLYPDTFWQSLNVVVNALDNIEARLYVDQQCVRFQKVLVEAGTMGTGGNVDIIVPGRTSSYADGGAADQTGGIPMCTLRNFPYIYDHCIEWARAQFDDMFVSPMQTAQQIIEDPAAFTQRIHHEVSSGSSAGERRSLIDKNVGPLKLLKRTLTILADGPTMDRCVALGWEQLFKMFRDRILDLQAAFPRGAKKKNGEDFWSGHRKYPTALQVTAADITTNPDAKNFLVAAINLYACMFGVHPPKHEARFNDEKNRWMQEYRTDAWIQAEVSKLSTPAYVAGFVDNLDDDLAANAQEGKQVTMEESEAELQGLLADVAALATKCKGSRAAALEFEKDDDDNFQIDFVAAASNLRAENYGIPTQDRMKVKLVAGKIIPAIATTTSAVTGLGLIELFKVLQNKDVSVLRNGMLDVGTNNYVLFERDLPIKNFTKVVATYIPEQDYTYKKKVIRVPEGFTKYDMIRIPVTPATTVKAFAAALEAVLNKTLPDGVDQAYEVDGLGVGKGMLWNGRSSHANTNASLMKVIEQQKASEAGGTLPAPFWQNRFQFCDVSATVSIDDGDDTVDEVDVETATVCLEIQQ
The experiment in a line: Leishmania donovani Ubiquitin Activating Enzyme (LdE1). The settings on record: 30 µM. The class given is functional.

For experiment [3], the target named is AMP-activated protein kinase, AMPK (Homo sapiens) (UniProt P54646+O43741+P54619+Q9UGJ0+Q9Y478+Q13131+Q9UGI9). The experiment in a line: AMP-dependent Kinase enzyme assay. An in vitro enzyme assay that detects ADP turnover that is directly proportional to AMPK activity. This uses naive AMPK that is activated during the assay with MK-8722. It is filed as functional. The conditions noted are these: 30 µM.

Experiment [4] concerns the target Sialic acid-binding Ig-like lectin 9 (Homo sapiens) (UniProt Q9Y336). The experiment in a line: Hs-Siglec9 ALPHAscreen SOP 20170721. The conditions noted are these: 10 µM.
The next experiment deals with Trypanosoma cruzi. The experiment in a line: Trypanosoma cruzi phosphomannomutase and mannose-1-phosphate guanylyltransferase assay. The conditions noted are these: 10 µM. The class given is functional.
Experiment [5] concerns the target T2, Arginase-2, mitochondrial (Homo sapiens) (UniProt P78540).
T2 sequence (whole entry): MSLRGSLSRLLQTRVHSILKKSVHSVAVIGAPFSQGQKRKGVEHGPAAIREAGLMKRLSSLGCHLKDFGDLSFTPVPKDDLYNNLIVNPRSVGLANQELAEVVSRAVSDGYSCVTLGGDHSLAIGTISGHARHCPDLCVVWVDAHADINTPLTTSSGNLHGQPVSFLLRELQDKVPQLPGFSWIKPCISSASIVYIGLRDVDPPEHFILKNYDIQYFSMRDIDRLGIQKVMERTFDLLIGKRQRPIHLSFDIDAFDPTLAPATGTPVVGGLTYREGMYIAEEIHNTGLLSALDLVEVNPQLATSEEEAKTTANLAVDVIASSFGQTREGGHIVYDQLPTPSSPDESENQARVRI
Briefly: in vitro enzyme assay to detect the production of urea directly proportional to the activity of Arginase II. Also: in the data most compounds retested in dose-response had high values. The class given is functional. The conditions noted are these: 33.3 µM.

Experiment [6] deals with T3, Proteasome subunit beta (Trypanosoma cruzi) (UniProt O96673).
T3 sequence (whole entry): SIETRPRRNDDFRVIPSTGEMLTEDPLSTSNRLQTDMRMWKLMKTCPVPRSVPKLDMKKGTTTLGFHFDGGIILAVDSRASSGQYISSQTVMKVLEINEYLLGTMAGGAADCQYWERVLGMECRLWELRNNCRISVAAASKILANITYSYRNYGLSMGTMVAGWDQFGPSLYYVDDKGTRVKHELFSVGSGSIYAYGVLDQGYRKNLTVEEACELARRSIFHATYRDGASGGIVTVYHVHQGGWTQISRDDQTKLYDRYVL
Briefly: Trypanosoma cruzi proteasome chymotrypsin-like activity (TcProtChymo) assay. Also: in the data most compounds retested in dose-response had high values. It is filed as functional. The conditions noted are these: 9.37 µM.

The species entered for the next experiment is Homo sapiens. The experiment in a line: To identify inhibition of the IFN signalling (Jak-Stat) pathway via expression of an eGFP reporter gene under the control of an IFN-stimulated response element (ISRE) containing MxA promoter. The class given is functional. The settings on record: 30 µM.
The target in experiment [7] is T4, Tyrosyl-tRNA synthetase, putative (Trypanosoma cruzi (strain CL Brener)) (UniProt Q4DSP6).
T4 sequence (whole entry): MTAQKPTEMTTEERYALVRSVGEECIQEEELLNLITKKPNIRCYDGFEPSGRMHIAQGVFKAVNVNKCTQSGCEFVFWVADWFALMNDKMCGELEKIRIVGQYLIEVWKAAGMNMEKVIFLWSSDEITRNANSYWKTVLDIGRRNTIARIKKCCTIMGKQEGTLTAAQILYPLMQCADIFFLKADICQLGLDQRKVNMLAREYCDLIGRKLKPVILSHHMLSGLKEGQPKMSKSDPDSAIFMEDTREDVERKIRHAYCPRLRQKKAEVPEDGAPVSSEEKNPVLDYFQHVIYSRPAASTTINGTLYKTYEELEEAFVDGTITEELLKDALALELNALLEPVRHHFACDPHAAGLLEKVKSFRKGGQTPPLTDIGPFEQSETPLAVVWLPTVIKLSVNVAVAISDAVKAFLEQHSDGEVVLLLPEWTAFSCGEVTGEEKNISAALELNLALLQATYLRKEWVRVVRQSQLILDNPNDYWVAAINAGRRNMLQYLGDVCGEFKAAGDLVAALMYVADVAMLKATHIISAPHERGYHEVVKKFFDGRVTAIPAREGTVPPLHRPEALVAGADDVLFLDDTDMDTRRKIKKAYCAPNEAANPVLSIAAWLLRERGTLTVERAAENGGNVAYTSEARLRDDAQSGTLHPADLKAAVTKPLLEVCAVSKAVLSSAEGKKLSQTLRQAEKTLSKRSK
The experiment in a line: Trypanosoma cruzi tyrosyl tRNA synthetase (TcYRS) _High Tyrosine SOP. Also: in the data most compounds retested in dose-response had high values. The class given is functional. The conditions noted are these: 30 µM.

Experiment [8] concerns the target T4, Tyrosyl-tRNA synthetase, putative (Trypanosoma cruzi (strain CL Brener)). Briefly: Trypanosoma cruzi tyrosyl tRNA synthetase (TcYRS) SOP. The settings on record: 30 µM. The class given is functional.
Experiment [9] deals with Chromo domain-containing protein 1 (Saccharomyces cerevisiae (strain ATCC 204508 / S288c) (Baker's yeast)) (UniProt P32657). Briefly: ScCHD-1 Enzyme Inhibition Assay. Also: in the data most compounds retested in dose-response had high values. It is filed as functional. The settings on record: 30 µM.

For some of these results: Potency and affinity values are given separately.

Sequence of Protein translocase subunit SecA (Escherichia coli (strain K12)) (P10408 whole entry): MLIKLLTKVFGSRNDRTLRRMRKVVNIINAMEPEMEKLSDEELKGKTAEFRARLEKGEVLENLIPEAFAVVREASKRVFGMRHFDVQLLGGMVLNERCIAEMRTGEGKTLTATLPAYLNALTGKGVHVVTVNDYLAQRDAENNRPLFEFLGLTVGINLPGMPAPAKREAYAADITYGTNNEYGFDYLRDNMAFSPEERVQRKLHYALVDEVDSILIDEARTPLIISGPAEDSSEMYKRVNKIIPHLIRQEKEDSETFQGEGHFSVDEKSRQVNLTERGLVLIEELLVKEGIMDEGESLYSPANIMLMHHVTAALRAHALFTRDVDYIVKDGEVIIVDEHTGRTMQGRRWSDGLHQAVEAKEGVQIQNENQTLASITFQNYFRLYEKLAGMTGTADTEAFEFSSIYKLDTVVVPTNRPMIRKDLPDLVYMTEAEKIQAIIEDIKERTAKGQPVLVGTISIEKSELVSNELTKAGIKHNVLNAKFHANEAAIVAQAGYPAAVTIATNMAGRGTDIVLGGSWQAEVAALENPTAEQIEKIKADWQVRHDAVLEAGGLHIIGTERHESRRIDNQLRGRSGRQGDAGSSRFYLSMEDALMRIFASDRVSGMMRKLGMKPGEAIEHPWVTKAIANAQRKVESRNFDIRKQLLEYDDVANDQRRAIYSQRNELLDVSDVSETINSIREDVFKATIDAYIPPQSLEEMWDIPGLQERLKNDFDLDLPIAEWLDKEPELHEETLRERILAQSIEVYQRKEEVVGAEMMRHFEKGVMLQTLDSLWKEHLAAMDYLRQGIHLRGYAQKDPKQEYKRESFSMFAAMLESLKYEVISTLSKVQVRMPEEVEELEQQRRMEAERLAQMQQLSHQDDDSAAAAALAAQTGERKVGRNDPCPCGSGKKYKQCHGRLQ
Sequence of Sialic acid-binding Ig-like lectin 9 (Homo sapiens) (Q9Y336 whole entry): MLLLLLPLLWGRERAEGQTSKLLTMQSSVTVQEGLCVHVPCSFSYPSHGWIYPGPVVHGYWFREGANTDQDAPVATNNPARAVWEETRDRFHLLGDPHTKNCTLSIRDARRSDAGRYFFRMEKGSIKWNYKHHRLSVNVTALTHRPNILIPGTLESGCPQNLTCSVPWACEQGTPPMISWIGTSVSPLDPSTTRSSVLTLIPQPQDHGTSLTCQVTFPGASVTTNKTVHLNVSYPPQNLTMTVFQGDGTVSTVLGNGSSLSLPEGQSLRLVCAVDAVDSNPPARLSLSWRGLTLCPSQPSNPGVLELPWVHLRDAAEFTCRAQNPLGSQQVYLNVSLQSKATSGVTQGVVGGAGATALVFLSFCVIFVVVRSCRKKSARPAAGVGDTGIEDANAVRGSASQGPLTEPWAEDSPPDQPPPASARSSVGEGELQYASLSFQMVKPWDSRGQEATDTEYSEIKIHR
Sequence of Chromo domain-containing protein 1 (Saccharomyces cerevisiae (strain ATCC 204508 / S288c) (Baker's yeast)) (P32657 whole entry, the tested form may be a part): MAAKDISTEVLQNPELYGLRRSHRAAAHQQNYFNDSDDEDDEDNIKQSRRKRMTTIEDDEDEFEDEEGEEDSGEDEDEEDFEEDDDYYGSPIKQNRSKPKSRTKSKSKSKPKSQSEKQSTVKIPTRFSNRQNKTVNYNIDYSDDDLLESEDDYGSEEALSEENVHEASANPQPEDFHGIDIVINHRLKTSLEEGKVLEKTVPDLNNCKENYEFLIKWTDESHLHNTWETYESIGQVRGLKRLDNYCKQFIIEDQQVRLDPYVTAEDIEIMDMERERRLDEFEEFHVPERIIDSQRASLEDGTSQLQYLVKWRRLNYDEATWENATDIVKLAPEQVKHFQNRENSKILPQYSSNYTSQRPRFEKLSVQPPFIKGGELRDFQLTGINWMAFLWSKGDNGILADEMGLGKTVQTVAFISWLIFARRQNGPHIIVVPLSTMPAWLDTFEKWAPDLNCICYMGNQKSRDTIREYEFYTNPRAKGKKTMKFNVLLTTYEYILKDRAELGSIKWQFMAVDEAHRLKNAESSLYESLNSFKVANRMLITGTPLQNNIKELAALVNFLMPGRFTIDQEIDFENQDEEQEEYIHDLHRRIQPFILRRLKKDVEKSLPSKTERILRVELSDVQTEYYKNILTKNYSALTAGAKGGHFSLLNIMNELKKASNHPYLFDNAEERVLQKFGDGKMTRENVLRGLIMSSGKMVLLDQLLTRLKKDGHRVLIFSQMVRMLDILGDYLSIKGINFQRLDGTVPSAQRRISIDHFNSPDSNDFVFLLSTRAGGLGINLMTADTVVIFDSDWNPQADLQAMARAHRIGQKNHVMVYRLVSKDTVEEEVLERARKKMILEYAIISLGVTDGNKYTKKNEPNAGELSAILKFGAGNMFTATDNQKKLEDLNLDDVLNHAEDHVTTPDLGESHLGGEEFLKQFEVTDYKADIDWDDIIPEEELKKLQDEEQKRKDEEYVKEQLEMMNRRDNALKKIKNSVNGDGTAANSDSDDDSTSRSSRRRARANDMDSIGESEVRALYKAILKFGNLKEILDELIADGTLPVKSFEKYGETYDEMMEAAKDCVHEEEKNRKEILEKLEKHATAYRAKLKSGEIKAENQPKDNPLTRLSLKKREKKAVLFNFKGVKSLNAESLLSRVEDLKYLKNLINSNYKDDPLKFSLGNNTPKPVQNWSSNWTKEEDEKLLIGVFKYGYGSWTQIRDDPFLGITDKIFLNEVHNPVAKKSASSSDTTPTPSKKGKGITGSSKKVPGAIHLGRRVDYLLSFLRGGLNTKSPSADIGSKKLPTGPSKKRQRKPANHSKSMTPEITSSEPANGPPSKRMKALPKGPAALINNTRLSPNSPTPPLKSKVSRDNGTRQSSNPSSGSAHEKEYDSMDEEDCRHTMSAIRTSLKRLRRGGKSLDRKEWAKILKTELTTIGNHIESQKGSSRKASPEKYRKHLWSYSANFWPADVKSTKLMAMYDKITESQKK

On to `Cc1cccc(CN2C[C@@H]3CN(C(=O)c4ccsc4)C[C@@H]3C2=O)c1`, for which the Percent Effect in experiment [1] is -2.06%; in [2], 7.79%; in experiment [3] it was 5.77%; in [4], 6.12%; in the experiment with Trypanosoma cruzi, -3.25%; in [5], 0%. The Percent Effect came to 13% in [6]; 18.7% in the experiment listed under Homo sapiens; 3.23% in experiment [7]; 8.64% in experiment [8]; 0.397% in [9].
Consider `Cc1nc(CN2C(=O)C[C@@H]3[C@@H]2CCN3C(=O)C2CCOCC2)cs1`, for which the Percent Effect was -0.279% in [1]; 8.22% in [2]; -5.72% in experiment [3]; 3.96% in [4]; 4.17% in the experiment on Trypanosoma cruzi; -5.19% in [5]. Further, the Percent Effect was 8.82% in [6]; -4.21% in the experiment listed under Homo sapiens; 1.04% in experiment [7]; -3.7% in experiment [8]; -3.04% in experiment [9].
With `O=C(NCCN1CCCCC1)c1nc2ccccc2c(=O)[nH]1`, the Percent Effect in [1] was 4.74%; in experiment [2] it was 9.33%; in experiment [3] it was -7.18%; in [4], -5.32%; in the experiment with Trypanosoma cruzi, -8.05%; in experiment [5], -13.6%. Besides, the Percent Effect in [6] is 13.7%; in the experiment filed under Homo sapiens, -0.00779%; in experiment [7], 0%; in [8], 10.3%; in experiment [9], -9.94%.
As to `Cc1ncnc2c1CCN(c1cc(C(F)(F)F)ncn1)CC2`, the Percent Effect in [1] was -2.66%; in [2], 13.3%; in [3] it was -0.456%; in [4] it was -3.31%; in the experiment with Trypanosoma cruzi it was -3.09%; in [5], -58.2%. The Percent Effect in experiment [6] was 13.7%; in the experiment filed under Homo sapiens it was 4.55%; in experiment [7], 0%; in experiment [8], 2.5%; in [9] it was -7.43%.
Consider `Cc1cc(=O)n(CC(=O)NCC2CCCO2)c(-c2cccc(Cl)c2)n1` (stereo unspecified), for which the Percent Effect was -4.72% in [1]; 18.2% in experiment [2]; -2.1% in experiment [3]; 12.6% in [4]; 6.59% with Trypanosoma cruzi; 11% in [5]. Besides, the Percent Effect in [6] was 9.15%; in the experiment filed under Homo sapiens, -10.7%; in [7] it was 5.38%; in experiment [8], 16.1%; in experiment [9] it was -4.38%.
On to `O=C(c1ccc(C2CCCO2)s1)N1CCN(c2ccccc2F)CC1` (stereo unspecified), for which the Percent Effect in [1] is -2.34%; in experiment [2] it was 16.2%; in experiment [3], -2.01%; in [4], 21.1%; with Trypanosoma cruzi it was 3.67%; in experiment [5], 30%. The Percent Effect in experiment [6] was 14.1%; in the experiment filed under Homo sapiens, -6.24%; in experiment [7], 5.82%; in [8] it was 14.6%; in [9] it was -4.16%.
As to `O=C(NCc1cc(=O)n2c(n1)CN(CC1CCOC1)CCC2)C1CC1` (stereo unspecified), the Percent Effect in experiment [1] is 0.233%; in experiment [2], 2.74%; in [3], -1.09%; in [4] it was 5.91%; with Trypanosoma cruzi, 6.35%; in [5], -0.399%. In addition, the Percent Effect in experiment [6] is 6.76%; in the experiment filed under Homo sapiens it was -4.97%; in experiment [7] it was 3.12%; in experiment [8], 11.1%; in experiment [9], -3.69%.
Consider `Cc1cccc(N2CCN(C(=O)CN3CCN(CCO)CC3)CC2)c1`, for which the Percent Effect was -7.92% in experiment [1]; 8.22% in experiment [2]; 2.85% in experiment [3]; 6.75% in experiment [4]; 3.37% in the experiment with Trypanosoma cruzi; 0.798% in [5]. Besides, the Percent Effect in experiment [6] was 3.51%; in the experiment filed under Homo sapiens, 10.3%; in experiment [7] it was 9.38%; in [8], 21%; in experiment [9], -0.672%.
Turning to `O=C(COc1coc(CN2CCCC2)cc1=O)NCc1ccccc1Cl`, the Percent Effect in [1] is -2.51%; in experiment [2] it was 1.33%; in experiment [3] it was 5.09%; in experiment [4] it was 5.58%; with Trypanosoma cruzi, 0.393%; in [5] it was -1.94%. Further, the Percent Effect in [6] is 7.02%; in the experiment listed under Homo sapiens it was -13.6%; in experiment [7] it was 6.35%; in experiment [8], 10.3%; in experiment [9], 0.789%.
`Cc1occc1C(=O)Nc1ccnc(OC2CCOC2)c1` (stereo unspecified): the Percent Effect in experiment [1] is -0.474%; in experiment [2], 6.94%; in experiment [3], -7.48%; in [4], 6.54%; with Trypanosoma cruzi it was 4.57%; in experiment [5] it was 7.95%. Also, the Percent Effect in experiment [6] was 14.7%; in the experiment listed under Homo sapiens it was 3.88%; in [7], -2.1%; in experiment [8], 2.56%; in experiment [9] it was -2.37%.
As for `N#Cc1ccccc1N1CCCN(C(=O)CCn2cccn2)CC1`, the Percent Effect is -6.4% in experiment [1]; 15.2% in experiment [2]; 5.53% in experiment [3]; 0.749% in experiment [4]; 5.19% with Trypanosoma cruzi; -0.76% in [5]. The Percent Effect in [6] was 6.8%; in the experiment filed under Homo sapiens it was 3.94%; in [7], 5.42%; in experiment [8] it was 16.5%; in experiment [9] it was -6.74%.
